# Results taken from article PMC10812921, “Transcriptional Coactivator BOB1 (OBF1, OCA-B) Modulates the Specificity of DNA Recognition by the POU-Domain Factors OCT1 and OCT2 in a Monomeric Configuration”.
# How the values were obtained:
# [1] = biological target: POU1 (OCT1 POU domain) (human, UniProt P14859 260-458); experiment: EMSA-SELEX-seq; no BOB1; 20 mM Tris-HCl pH 7.6, 140 mM NaCl, 10% glycerol, 0.5 mM EDTA, 0.05% Triton X-100, 0.1 mg/mL BSA, 0.1 mg/mL poly(dI-dC), 5 mM DTT, room temperature, 20 min; high values mean tight binding; details: protein: recombinant; dsDNA, one strand shown
# In short: (§1)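 Binding preference is the percentage of sequenced 8-mers matching a motif pattern. Tagged POU-domain proteins expressed in E. coli BL21 were purified under denaturing conditions and renatured. For binding, 30 ng protein met 300 ng of a PCR-amplified double-stranded random 35-nt library, with or without 28 ng coactivator protein, in 20 μL Tris–HCl pH 7.6 binding buffer for 20 min at RT. Complex bands were cut from native 6% PAGE, eluted and PCR-amplified over four rounds, then Illumina-sequenced.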
# [2] = biological target: T1, POU2 (OCT2 POU domain) (human, UniProt P09086 175-386); experiment: as above; details: protein: recombinant; dsDNA, one strand shown
# T1 sequence: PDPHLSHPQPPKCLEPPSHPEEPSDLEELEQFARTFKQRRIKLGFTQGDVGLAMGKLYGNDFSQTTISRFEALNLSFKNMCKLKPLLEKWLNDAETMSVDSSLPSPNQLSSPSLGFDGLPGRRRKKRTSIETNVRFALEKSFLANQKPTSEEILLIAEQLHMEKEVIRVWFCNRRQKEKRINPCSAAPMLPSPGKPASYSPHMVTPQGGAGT
# In short: as §1
# [3] = biological target: POU1 (OCT1 POU domain);BOB1 (OBF1, OCA-B) (human;human, UniProt P14859;Q16633 260-458;1-256, |); experiment: EMSA-SELEX-seq; with BOB1 (ternary complex band); 20 mM Tris-HCl pH 7.6, 140 mM NaCl, 10% glycerol, 0.5 mM EDTA, 0.05% Triton X-100, 0.1 mg/mL BSA, 0.1 mg/mL poly(dI-dC), 5 mM DTT, room temperature, 20 min; high values mean tight binding; details: protein: recombinant;recombinant; copies: 1;1; dsDNA, one strand shown
# In short: as §1
# [4] = biological target: T2, POU2 (OCT2 POU domain);BOB1 (OBF1, OCA-B) (human;human, UniProt P09086;Q16633 175-386;1-256, |); experiment: as above; details: protein: recombinant;recombinant; copies: 1;1; dsDNA, one strand shown
# T2 sequence 1: T1 sequence
# T2 sequence 2: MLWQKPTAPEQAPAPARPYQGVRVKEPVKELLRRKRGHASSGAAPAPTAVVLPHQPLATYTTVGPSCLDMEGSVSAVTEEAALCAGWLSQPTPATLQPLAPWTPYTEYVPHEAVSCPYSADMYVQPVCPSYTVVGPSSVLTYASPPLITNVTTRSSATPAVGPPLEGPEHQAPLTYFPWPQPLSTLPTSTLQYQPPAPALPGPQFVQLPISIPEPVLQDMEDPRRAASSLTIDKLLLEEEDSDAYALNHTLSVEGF
# In short: as §1
# Chain of POU1 (OCT1 POU domain) (P14859 260-458): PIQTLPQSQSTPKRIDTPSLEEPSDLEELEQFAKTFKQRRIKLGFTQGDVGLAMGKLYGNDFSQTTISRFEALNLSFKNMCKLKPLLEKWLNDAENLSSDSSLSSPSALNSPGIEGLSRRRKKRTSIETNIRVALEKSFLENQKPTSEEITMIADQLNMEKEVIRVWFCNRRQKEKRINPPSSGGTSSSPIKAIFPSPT
Sequence,binding signal [1],binding signal [2],binding signal [3],binding signal [4]
ACTAAAAT,0.0805 % of ANNNNAAN 8-mers,0.0714 % of ANNNNAAN 8-mers,0.0663 % of ANNNNAAN 8-mers,0.0528 % of ANNNNAAN 8-mers
ATCGTAAA,0.0553 % of ANNNNAAN 8-mers,0.0552 % of ANNNNAAN 8-mers,0.0531 % of ANNNNAAN 8-mers,0.0471 % of ANNNNAAN 8-mers
ATTTCAAC,0.0416 % of ANNNNAAN 8-mers,0.0414 % of ANNNNAAN 8-mers,0.041 % of ANNNNAAN 8-mers,0.0429 % of ANNNNAAN 8-mers
ACTTCAAC,0.0145 % of ANNNNAAN 8-mers,0.015 % of ANNNNAAN 8-mers,0.0121 % of ANNNNAAN 8-mers,0.0231 % of ANNNNAAN 8-mers
ACGTCAAC,0.013 % of ANNNNAAN 8-mers,0.0173 % of ANNNNAAN 8-mers,0.0187 % of ANNNNAAN 8-mers,0.0165 % of ANNNNAAN 8-mers
AGGTTAAT,0.174 % of ANNNNAAN 8-mers,0.216 % of ANNNNAAN 8-mers,0.0921 % of ANNNNAAN 8-mers,0.108 % of ANNNNAAN 8-mers
ACTCCAAT,0.0294 % of ANNNNAAN 8-mers,0.0219 % of ANNNNAAN 8-mers,0.0242 % of ANNNNAAN 8-mers,0.0231 % of ANNNNAAN 8-mers
AAACAAAT,0.352 % of ANNNNAAN 8-mers,0.266 % of ANNNNAAN 8-mers,0.761 % of ANNNNAAN 8-mers,0.669 % of ANNNNAAN 8-mers
AAAAAAAT,0.13 % of ANNNNAAN 8-mers,0.12 % of ANNNNAAN 8-mers,0.152 % of ANNNNAAN 8-mers,0.12 % of ANNNNAAN 8-mers
ACCCTAAT,0.037 % of ANNNNAAN 8-mers,0.0518 % of ANNNNAAN 8-mers,0.0273 % of ANNNNAAN 8-mers,0.0223 % of ANNNNAAN 8-mers
AAAGAAAC,0.0355 % of ANNNNAAN 8-mers,0.0339 % of ANNNNAAN 8-mers,0.0433 % of ANNNNAAN 8-mers,0.0371 % of ANNNNAAN 8-mers
ATCAAAAC,0.0465 % of ANNNNAAN 8-mers,0.0443 % of ANNNNAAN 8-mers,0.0539 % of ANNNNAAN 8-mers,0.0347 % of ANNNNAAN 8-mers
ATGATAAC,0.0339 % of ANNNNAAN 8-mers,0.0489 % of ANNNNAAN 8-mers,0.0332 % of ANNNNAAN 8-mers,0.0479 % of ANNNNAAN 8-mers
ACGGAAAA,0.0515 % of ANNNNAAN 8-mers,0.0478 % of ANNNNAAN 8-mers,0.0593 % of ANNNNAAN 8-mers,0.0446 % of ANNNNAAN 8-mers
AGCACAAG,0.0168 % of ANNNNAAN 8-mers,0.0196 % of ANNNNAAN 8-mers,0.0183 % of ANNNNAAN 8-mers,0.0124 % of ANNNNAAN 8-mers
ACGTAAAC,0.0358 % of ANNNNAAN 8-mers,0.0299 % of ANNNNAAN 8-mers,0.0433 % of ANNNNAAN 8-mers,0.0405 % of ANNNNAAN 8-mers
ACCATAAC,0.032 % of ANNNNAAN 8-mers,0.0213 % of ANNNNAAN 8-mers,0.014 % of ANNNNAAN 8-mers,0.0198 % of ANNNNAAN 8-mers
ATGACAAG,0.0404 % of ANNNNAAN 8-mers,0.0351 % of ANNNNAAN 8-mers,0.0336 % of ANNNNAAN 8-mers,0.0289 % of ANNNNAAN 8-mers
ACATGAAC,0.0244 % of ANNNNAAN 8-mers,0.0334 % of ANNNNAAN 8-mers,0.0304 % of ANNNNAAN 8-mers,0.019 % of ANNNNAAN 8-mers
AACCAAAG,0.0336 % of ANNNNAAN 8-mers,0.038 % of ANNNNAAN 8-mers,0.0539 % of ANNNNAAN 8-mers,0.0231 % of ANNNNAAN 8-mers
AGTTTAAC,0.04 % of ANNNNAAN 8-mers,0.0449 % of ANNNNAAN 8-mers,0.0375 % of ANNNNAAN 8-mers,0.033 % of ANNNNAAN 8-mers
ATTTGAAC,0.0496 % of ANNNNAAN 8-mers,0.0558 % of ANNNNAAN 8-mers,0.0745 % of ANNNNAAN 8-mers,0.0553 % of ANNNNAAN 8-mers
ATAAAAAT,0.131 % of ANNNNAAN 8-mers,0.125 % of ANNNNAAN 8-mers,0.114 % of ANNNNAAN 8-mers,0.09 % of ANNNNAAN 8-mers
ATTCGAAG,0.0564 % of ANNNNAAN 8-mers,0.0656 % of ANNNNAAN 8-mers,0.0464 % of ANNNNAAN 8-mers,0.0405 % of ANNNNAAN 8-mers
AGTGAAAC,0.0282 % of ANNNNAAN 8-mers,0.0178 % of ANNNNAAN 8-mers,0.0324 % of ANNNNAAN 8-mers,0.0206 % of ANNNNAAN 8-mers
AATATAAT,0.213 % of ANNNNAAN 8-mers,0.286 % of ANNNNAAN 8-mers,0.137 % of ANNNNAAN 8-mers,0.133 % of ANNNNAAN 8-mers
ACTATAAG,0.029 % of ANNNNAAN 8-mers,0.0339 % of ANNNNAAN 8-mers,0.03 % of ANNNNAAN 8-mers,0.0314 % of ANNNNAAN 8-mers
ACAATAAG,0.0339 % of ANNNNAAN 8-mers,0.042 % of ANNNNAAN 8-mers,0.0375 % of ANNNNAAN 8-mers,0.0396 % of ANNNNAAN 8-mers
ATGGAAAC,0.0805 % of ANNNNAAN 8-mers,0.0616 % of ANNNNAAN 8-mers,0.11 % of ANNNNAAN 8-mers,0.066 % of ANNNNAAN 8-mers
ACACTAAA,0.0256 % of ANNNNAAN 8-mers,0.0293 % of ANNNNAAN 8-mers,0.0273 % of ANNNNAAN 8-mers,0.0173 % of ANNNNAAN 8-mers
